High-throughput results from PubChem BioAssay.
KB-3-1 cytotox = qHTS assay for MDR1-selective chemotherapeutics: Primary screen using the parental adenocarcinoma cell KB-3-1. KB-3-1 viability, CellTiter-Glo ATP luminescence, 72 h. Potency, µM (series often up to 46.1 µM), actives largely listed as cytotoxic. 400,000 compounds, 1.4% hits. AID 1347075, 2019; further: on the % scale 0 is the no-effect control and ±100 the full control effect; nearly all actives have a fitted effect of over 60% in size
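Cytotoxicity measured as CellTiter-Glo luminescence after 72 h at 37 C. Compound titrations were pinned onto drug-naive KB-3-1 parental adenocarcinoma cells grown in DMEM with 10% FBS, and normalized data fitted to concentration-response curves.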
RORgamma inh = qHTS for inhibitors of ROR gamma transcriptional activity. Nuclear receptor ROR-gamma (Mus musculus), P51450. Drosophila S2 Gal4-RORgamma UAS-luciferase reporter, 20 h. Potency, µM (highest dose often 53.6 µM), inactives show top-dose activity change, negative = inhibition, actives largely listed as inhibitors. 310,000 compounds, 5.4% hits; further: on the % scale 0 is the no-effect control and ±100 the full control effect; nearly all actives have a fitted effect of over 60% in size
Target sequence (P51450 whole entry, looked up, the tested form may be a part): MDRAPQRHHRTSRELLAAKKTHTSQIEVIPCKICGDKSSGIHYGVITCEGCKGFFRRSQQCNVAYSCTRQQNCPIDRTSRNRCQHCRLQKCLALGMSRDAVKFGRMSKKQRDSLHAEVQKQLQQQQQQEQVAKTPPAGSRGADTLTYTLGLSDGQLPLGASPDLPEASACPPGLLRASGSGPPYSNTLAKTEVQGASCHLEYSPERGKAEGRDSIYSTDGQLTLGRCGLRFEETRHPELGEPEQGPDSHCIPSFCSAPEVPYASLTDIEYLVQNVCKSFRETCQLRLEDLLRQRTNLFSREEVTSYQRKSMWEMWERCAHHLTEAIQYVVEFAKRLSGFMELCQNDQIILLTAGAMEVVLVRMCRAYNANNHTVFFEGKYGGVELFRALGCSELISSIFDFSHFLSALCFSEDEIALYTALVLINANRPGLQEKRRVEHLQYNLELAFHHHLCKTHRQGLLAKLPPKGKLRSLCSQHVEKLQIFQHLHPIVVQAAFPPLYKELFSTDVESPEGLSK
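Stably transfected Drosophila Schneider cells are the test system, with ROR gamma fused to Gal4 and luciferase under UAS control; luminescence is read after 20 hr of 700 uM copper sulfate induction at ambient temperature.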
SW480 rereplic = A quantitative high throughput screen for small molecules that induce DNA re-replication in SW480 colon adenocarcinoma cells; SW480 DNA re-replication, Hoechst DNA content imaging, 48 h; Potency, µM (series often up to 46.1 µM), inactives show top-dose re-replication activation, actives largely listed as activators; 340,000 compounds, 1.8% hits; further: % of control where 0% means no effect; nearly all actives have a fitted effect of over 55% in size
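SW480 cells exposed to compounds for 48 hr at 37 C, 5% CO2, then Hoechst-stained 40 min. Nuclear DNA content imaged by fluorescence scanning (405 nm excitation, 500-530 nm emission); re-replication scored as increased high-intensity nuclei.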
MCF10A rereplic = A quantitative high throughput screen for small molecules that induce DNA re-replication in MCF 10a normal breast cells; MCF 10A DNA re-replication, Hoechst nuclear intensity, 48 h; Potency, µM (titrated, usually from 46.1 µM), inactives show at the top dose activity, positive = re-replication, most hits filed as activators; 350,000 compounds, 2.9% hits; further: % of control where 0% means no effect; nearly all actives have a fitted effect of over 50% in size
Gal4-VP16 FLuc = VP16 counterscreen qHTS for inhibitors of ROR gamma transcriptional activity; Drosophila S2 Gal4-VP16 UAS-luciferase, luminescence, 20 h; 310,000 compounds, 3.5% hits; Potency, µM (doses to about 53.6 µM), for inactives: at the highest dose activity, negative = inhibition, actives largely listed as inhibitors;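 further: Gal4-VP16 expression switched on by copper sulfate through the metallothionein promoter; on the % scale 0 is the no-effect control and ±100 the full control effect; nearly all actives have a fitted effect of over 50% in size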
KB-V1 cytotox = qHTS assay for MDR1-selective chemotherapeutics: Primary screen using the drug-selected MDR subline cells KB-V1. KB-V1 MDR cells viability, CellTiter-Glo, 72 h. Potency, µM (top dose mostly 46.1 µM), usual class: cytotoxic. 400,000 compounds, 3.4% hits; further: on the % scale 0 is the no-effect control and ±100 the full control effect; nearly all actives have a fitted effect of over 60% in size
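Cytotoxicity via CellTiter-Glo luminescence after 72 h compound exposure at 37 degrees C. Cells: drug-selected KB-V1 line, DMEM phenol-red free plus 10% FBS. Compounds tested at multiple concentrations; normalized data fitted to concentration-effect curves.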
* = called active by the depositor; i = inactive; ? = inconclusive; nt = not tested or not shown; [ ] = dose if it differs, or a comment. Hits are enriched below; roughly 10% of the tested compounds scored in any of these assays. The call rests on the fitted dose curve; in most records, active means well fitted curve in the direction sought with a large enough effect; inconclusive means small, poorly fitted or top-dose-only effect, or another doubt; inactive means no such curve, though single readings can be large; an effect the other way counts as inactive or inconclusive. Potency means the concentration at half of the fitted maximal effect.

SMILES	KB-3-1 cytotox	RORgamma inh	SW480 rereplic	MCF10A rereplic	Gal4-VP16 FLuc	KB-V1 cytotox
O=C(Nc1ccc([N+](=O)[O-])cc1)C(Cc1ccccc1)N1C(=O)c2cccc3cccc(c23)C1=O (stereo not given)	?	?	18µM*	12µM*	-15%	?
CCC(C(=O)NCc1ccco1)N(C(=O)CNS(=O)(=O)c1ccccc1)c1ccc(OC)cc1 (stereo not given)	i	2%	3%	?	2%	23µM*
OCCN1CCN(C(c2ccccc2Cl)c2sc3nc(-c4ccco4)nn3c2O)CC1 (stereo not given)	i	nt	nt	nt	nt	i
CCOc1c(Cl)cc(C(=O)Nc2ccccc2-c2ccccc2)cc1Cl	?	17%	-140%	-7%	-3%	21µM*
CN1/C(=C\C(=O)c2cncc(Br)c2)C(C)(C)c2ccccc21	?	-76%	?	16µM*	11µM*	?
COc1ccc(/C=C/C(=O)NCc2c(C)nn(C)c2C)cc1COc1ccc(Br)cc1	i	7%	?	3.7µM*	?	i
CC(C)COCc1ccc(O)c2ncccc12	?	0.71µM*	?	30%	1µM*	?
CCN1C(=NCC(C)C)N[C@@H](c2ccccc2)[C@H](C(=O)OC)[C@H]1C	nt	-2%	nt	nt	-4%	nt
COc1ccc(OC)c(CNC(=O)C2CCN(c3nc4ccccc4nc3C(F)(F)F)CC2)c1	i	nt	nt	nt	nt	i
O=C(O)CCCn1cc(NC(=O)COc2ccc(F)cc2)cn1	i	41%	1%	-2%	-4%	?
CNC(=S)N/N=C/c1cccc(OCc2ccccc2F)c1	?	2.2µM*	-5%	16%	4.5µM*	?
Cc1ccc(C(=O)Nc2ccc(S(=O)(=O)NCc3ccco3)cc2)cc1	i	-5%	-15%	6%	-15%	?
COc1ccc(OC)c(/C=N/NC(=O)c2c(C)nc3ccc(C)cn23)c1	i	-20%	1%	-2%	-3%	i
NNC(=O)c1[nH]c2ccc(Br)cc2c1-c1ccccc1	?	-40%	?	?	-15%	?
CCOC(=O)c1nnc(-c2ccc(C)cc2)nc1Sc1ccccc1Cl	?	27%	-4%	7.3µM*	-17%	i
O=C(NNC(=O)c1ccccc1OCc1ccc(F)cc1)c1ccccc1O	nt	4.5µM*	3.3µM*	-3%	10µM*	nt
Brc1ccc(OCCOCCOc2cccc3cccnc23)cc1	i	nt	-6%	-1%	nt	18µM*
C#C[C@]1(O)CC[C@H]2[C@@H]3CCC4=CCCC[C@@H]4[C@H]3C(=C)C[C@@]21CC	nt	-19%	3%	13µM*	-17%	nt
CCc1nc(SCC(=O)Nc2nc3c(s2)CCCC3)c2ccccc2n1	?	-15%	?	-182%[0.0737 µM]	-8%	i
O=C(N/N=C/c1ccc2ncccc2c1)c1cccc([N+](=O)[O-])c1	i	-12%	-5%	-21%	23%	?
Cc1[nH]c2ccc(C(=O)NC3CCC(C)CC3)cc2c1C (stereo not given)	i	4%	9%	-5%	-15%	i
COc1ccc(-c2cccc(NS(=O)(=O)c3cc([N+](=O)[O-])c(C)c([N+](=O)[O-])c3)c2)nn1	i	nt	3%	15%	nt	i
COc1ccccc1NC(=O)N(Cc1ccco1)Cc1cc2cccc(C)c2[nH]c1=O	?	8%	13%	?	-6%[0.365 µM]	i
CCN1CCC(NCCc2ccc(F)cc2)CC1	i	nt	-3%	18µM*	nt	i
CCSc1nc(N)c(C#N)c(-c2ccccc2Cl)c1C#N	i	7%	-12%	?	14%	21µM*
SMILES	KB-3-1 cytotox	RORgamma inh	SW480 rereplic	MCF10A rereplic	Gal4-VP16 FLuc	KB-V1 cytotox
CCOC(=O)c1csc(NC(=O)c2ccc(S(=O)(=O)N(C)C)cc2)n1	i	20%	1%	-6%	2%	21µM*
COc1ccc(Cn2c(CCC(=O)NCc3ccco3)nc3cccnc32)cc1	i	16%	-3%	-2%	4%	21µM*
COc1ccccc1-c1sc2ccccc2c1C#Cc1ccc(N(C)C)cc1	i	nt	8.2µM*	?	nt	i
CCCN(CCC)CCNC(=O)c1cc2c(=O)n(C)c3ccccc3c2n1C	i	-19%	1%	?	-1%	i
CC(C)CO/N=C1/C[C@@H](O)[C@@H](O)[C@@H]2[C@H]3C(=O)N(c4ccc(F)cc4F)C(=O)[C@@H]3CC[C@H]12	nt	-8%[10 µM]	nt	nt	-5%[10 µM]	nt
O=C(/C=C/c1ccc([N+](=O)[O-])s1)N1CCN(c2ccccc2)CC1	i	-17%	27%	?	-1%	i
O=C(NCCO)C(=O)c1c(-c2ccc(Cl)cc2)cc2ccccn12	i	1%	-7%	1%	11%	i
COc1ccc(CNC(=O)c2ccc(-c3nc(CSc4ccc(C)cc4)c(C)o3)cc2)c(OC)c1	i	nt	nt	nt	nt	i
O=C(CN1C(=O)CCC1=O)Nc1nc(-c2ccc3ccccc3c2)cs1	i	?	-38%	1.5µM*	?	i
CC1CCN(c2ccc(C(=O)NCCc3ccccc3)cn2)CC1	i	32%	10%	11%	18%	13µM*
COc1cc2[nH]c(=S)nc(NCCc3ccc(S(N)(=O)=O)cc3)c2cc1OC	i	0%	-6%	-1%	-13%	?
O=C(/C=C/c1cn(CC(O)CN2CCCCC2)c2ccccc12)c1ccccc1 (stereo not given)	i	13%	21µM*	21µM*	-6%	i
CCS(=O)(=O)N1Cc2ccccc2CC1C(=O)Nc1nnc(SCc2c(Cl)cccc2Cl)s1 (stereo not given)	i	5µM*	6%	21%	6.3µM*	i
CC(=O)Nc1nonc1-c1nc2ccccc2n1Cc1nnc(C)o1	i	-23%	-2%	3%	-5%	?
O=C(CCNC(=O)c1ccc(Br)cc1)NC1CCCCCC1	i	nt	-1%	8%	nt	16µM*
COc1cc2c(NC3CCN(C(C)C)CC3)nc(N3CCCN(C)CC3)nc2cc1OCCCN(C)C	2.3µM*	nt	nt	nt	nt	i
O=C(COc1ccccc1)Nc1nc2cc3c(cc2s1)OCO3	nt	nt	6%	?	nt	nt
COc1ccc2[nH]cc(CCNC(=O)Cn3cc(C)c(=O)[nH]c3=O)c2c1	i	nt	-8%	?	nt	i
O=C(c1ccc(S(=O)(=O)N2CCOCC2)cc1)N1CCN(c2cccc(Cl)c2)CC1	i	3%	-10%	-1%	?	15µM*
